AHR act – AHR activators, primary screen, cell-based, luminescence, luciferase reporter, human | 320,000 tested, 2.5% active | activation, % at 5 µM | Aryl hydrocarbon receptor (Homo sapiens), P35869 | AHR-responsive luciferase reporter cells; in the data active = activation above about 47%;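 also: 0% = vehicle wells and 100% = reference agonist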
ssDAF12 agonist – S. stercoralis DAF-12 nuclear receptor activators, primary screen, cell-based, luminescence, HEK293, GRIP1 co-expression, lit1-tk-luc | Nuclear hormone receptor DAF-12 (Strongyloides stercoralis) | HEK293 ssDAF-12/GRIP1 lit1-tk-luc reporter; % of 3 µM dafachronic acid response | activation, % at 6.8 µM | 370,000 tested, 1% active | AID 652126, 2013;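 active = activation above the mean over all tested compounds plus 3 SD, cut at about 0.9% in these data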;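 also: 0% = DMSO-only wells and 100% = 3 µM delta7-dafachronic acid wells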
hcDAF-12 act – H. contortus DAF-12 nuclear receptor activators, primary screen, cell-based, luminescence, HEK293, lit1-tk-luc reporter; AID 652067, 2013; activation, % at 6.8 µM; HEK293 hcDAF-12 lit1-tk-luc reporter; 0% DMSO, 100% Δ7-dafachronic acid; 370,000 tested, 1.4% active;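 active = activation above the mean of all tested compounds plus 3 SD, cut at about 5.5% in these data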;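 also: 100% = response to 3 µM Δ7-dafachronic acid high control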
DAX1 inh-1 – DAX1 (NR0B1) inhibitors, primary screen, cell-based, HEK293, Gal4-DAX1, luciferase luminescence | inhibition, % at 6.75 µM | HEK293 Gal4-DAX1 luciferase reporter | 340,000 tested, 0.99% active | Nuclear receptor subfamily 0 group B member 1 (Homo sapiens), P51843;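 active = inhibition above the mean over all tested compounds plus 3 SD, cut at about 4.2% in these data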;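 also: 0% = DAX1-transfected cells with DMSO and 100% = empty-vector control cells with DMSO; inhibition shows as a rise in luminescence from relieved DAX1 repression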
Target sequence (P51843 207-470 limits assumed): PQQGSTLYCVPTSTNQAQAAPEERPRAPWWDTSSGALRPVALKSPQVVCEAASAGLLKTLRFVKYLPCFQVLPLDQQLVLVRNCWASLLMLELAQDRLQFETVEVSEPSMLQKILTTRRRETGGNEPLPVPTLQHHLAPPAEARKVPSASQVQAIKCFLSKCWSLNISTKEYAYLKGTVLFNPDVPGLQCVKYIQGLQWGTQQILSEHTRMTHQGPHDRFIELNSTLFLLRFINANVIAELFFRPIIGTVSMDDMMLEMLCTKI
hgDAF12 agonist – H. glycines DAF-12 receptor agonists, primary screen, cell-based, luminescence, HEK293, GAL4 fusion, UAS-luciferase. activation, % at 6.8 µM. HEK293 GAL4-hgDAF12 UAS-luciferase reporter, agonist luminescence; normalized to butyrate control. 370,000 tested, 1.8% active. Nuclear hormone receptor DAF-12 (Heterodera glycines), GAL4 fusion;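 active = activation above a cutoff set at the mean of all screened compounds plus 3 SD, cut at about 10% in these data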;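 also: 0% = DMSO wells and 100% = sodium butyrate wells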
DAX1 inh-2 – DAX1 (NR0B1) inhibitors on StAR promoter, primary screen, cell-based, luminescence, SF-1 (NR5A1), full-length DAX-1; 370,000 tested, 1.1% active; inhibition, % at 6.8 µM; HEK293T StAR-luciferase reporter, SF-1/DAX-1 repression relief;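 active = inhibition above the mean over all tested compounds plus 3 SD, cut at about 3.6% in these data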;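 also: 0% = DAX-1 cells with DMSO and 100% = cells lacking DAX-1 with DMSO; higher inhibition means more luminescence from relief of DAX-1 repression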
DAX1 conf – DAX1 (NR0B1) inhibitors relieving SF-1 repression, confirmation, cell-based, luminescence, HEK293T, full-length DAX-1, SF-1 activated StAR promoter | HEK293T StAR-promoter luciferase reporter, SF-1/DAX-1 repression | shares compounds with DAX1 inh-2 | 2,400 tested, 87% active | AID 652134, 2013 | inhibition, % at 6.8 µM;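 active = inhibition above the average of every tested compound plus 3 SD, cut at about 3.8% in these data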;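 also: 0% = DAX-1 cells with DMSO and 100% = no DAX-1 control cells with DMSO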
SF1 mutant ctr – StAR reporter signal changes without DAX1, counter-screen for DAX1 inhibitor project, cell-based, luminescence, AF-2 mutant SF-1, transactivation; shares compounds with DAX1 inh-2; HEK293 StAR-luciferase, SF-1 AF2 mutant; inhibition, % at 6.8 µM; 2,400 tested, 78% active;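 active = inhibition above the mean of all tested compounds plus 3 SD, cut at about 3% in these data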;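 also: 0% = DAX-1 transfected cells with DMSO and 100% = cells without DAX-1 with DMSO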
LXR ag – LXR agonists, Gal4 luciferase reporter, confirmation, counter-screen for hcDAF-12 agonist project, cell-based, luminescence, HEK293, H. contortus campaign. AID 743027, 2013. HEK293 Gal4-LXR tk-luc reporter, 24 h; normalized: DMSO 0%, positive control 100%. shares compounds with hcDAF-12 act. activation, % at 6.8 µM. 3,400 tested, under 10 active;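 active = mean percent activation of the reporter above a cutoff set as the average over tested compounds plus their standard deviation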
hcDAF12 conf – H. contortus DAF-12 receptor agonists, confirmation, cell-based, luminescence, HEK293, lit1-tk-luc, triplicate; shares compounds with hcDAF-12 act; HEK293 hcDAF-12 lit1-tk-luc reporter; % of Δ7-dafachronic acid response; activation, % at 6.8 µM; 3,400 tested, 61% active;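 active = mean activation across triplicate tests above the threshold derived from the earlier primary screen, cut at about 5.5% in these data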;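 also: 0% = DMSO only wells and 100% = 3 µM Δ7-dafachronic acid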
* marks the source's active call; other numbers are inactive results. An excerpt weighted towards active compounds, which were near 5.7% of everything screened.

For O=C1N=c2ccccc2=C1c1sc(=S)n(NC(=O)c2cccc(O)c2)c1O the results were ssDAF12 agonist 0, hcDAF-12 act 3, DAX1 inh-1 2, hgDAF12 agonist -2 and DAX1 inh-2 1.
CN1/C(=C\C(=O)c2cccs2)Sc2ccccc21 was read as AHR act 77*, ssDAF12 agonist 2.9*, hcDAF-12 act 21*, DAX1 inh-1 2, hgDAF12 agonist 17*, DAX1 inh-2 4.6*, DAX1 conf 10*, SF1 mutant ctr 7.0*, LXR ag 2 and hcDAF12 conf 21*.
For COc1cc(OC)c(OC)cc1CN1CCC(O)CC1 the results were AHR act -2, ssDAF12 agonist 0, hcDAF-12 act -1, DAX1 inh-1 -1, hgDAF12 agonist 3 and DAX1 inh-2 0.
For Cc1ccc(C(=O)Nc2ccc3c(c2)OCO3)cc1 the results were AHR act 43, ssDAF12 agonist 3.3*, hcDAF-12 act 20*, DAX1 inh-1 -2, hgDAF12 agonist 13*, DAX1 inh-2 5.6*, DAX1 conf 11*, SF1 mutant ctr 6.0*, LXR ag 2 and hcDAF12 conf 14*.
Screening O=C(CN1CCN(S(=O)(=O)N2CCOCC2)CC1)Nc1cc(Cl)cc(Cl)c1 returned AHR act 1, ssDAF12 agonist -1, hcDAF-12 act -1, DAX1 inh-1 -2, hgDAF12 agonist -3 and DAX1 inh-2 -1.
For Cc1nc2cc(NC(=O)N3c4ccccc4CC3C)ccc2n1C (stereo not drawn) the results were AHR act 9, ssDAF12 agonist 1.3*, hcDAF-12 act 6.9*, DAX1 inh-1 0, hgDAF12 agonist 10, DAX1 inh-2 6.0*, DAX1 conf 18*, SF1 mutant ctr 7.7*, LXR ag 2 and hcDAF12 conf 8.2*.
Screening COCCN1C(=O)[C@H]2C[C@@]13O[C@H](C1CCCCC1)N=C3CC1c3ccccc3C[C@@]12C (stereo partly drawn) returned ssDAF12 agonist -1, hcDAF-12 act -2, hgDAF12 agonist -3 and DAX1 inh-2 0.
`OC[C@H]1O[C@H](OCCc2ccc(O)cc2)[C@H](O)[C@@H](O)[C@@H]1O` gave AHR act -1, ssDAF12 agonist -1, hcDAF-12 act 0, DAX1 inh-1 -1, hgDAF12 agonist 0 and DAX1 inh-2 0.

High-throughput results as filed in PubChem.
